Results taken from PubChem BioAssay (NCI).
Compounds without any hit were thinned out: in the full panel of roughly 83,000, 20% have a hit.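 Compound tested at a single concentration for 48 hours in 96-well plates; a percent growth value below 10 was scored as active.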 A number with no mark means an inactive call. The source made the active and inactive calls.

How the values were obtained:
Test in all cases: NCI-60 one-dose screen, 48 h (100 = growth as untreated, 0 = no growth, -100 = all killed)
Settings in all cases: 10 µM unless noted
DU-145 prostate = system: DU-145 prostate
MALME-3M melanoma = system: MALME-3M melanoma
MDA-MB-231 breast = system: MDA-MB-231 breast
RXF 393 renal = system: RXF 393 renal
SF-268 CNS = system: SF-268 CNS
SF-295 CNS = system: SF-295 CNS
SF-539 CNS = system: SF-539 CNS
UACC-257 melanoma = system: UACC-257 melanoma
HCT-15 colon = system: HCT-15 colon
HT29 colon = system: HT29 colon
SNB-75 CNS = system: SNB-75 CNS
SNB-19 CNS = system: SNB-19 CNS
U251 CNS = system: U251 CNS
PC-3 prostate = system: PC-3 prostate
SK-MEL-5 melanoma = system: SK-MEL-5 melanoma
UACC-62 melanoma = system: UACC-62 melanoma
LOX IMVI melanoma = system: LOX IMVI melanoma
SK-MEL-28 melanoma = system: SK-MEL-28 melanoma
K-562 leukemia = system: K-562 leukemia
M14 melanoma = system: M14 melanoma

Compound	growth (DU-145 prostate) [%]	growth (MALME-3M melanoma)	growth (MDA-MB-231 breast)	growth (RXF 393 renal)	growth (SF-268 CNS)	growth (SF-295 CNS)	growth (SF-539 CNS)	growth (UACC-257 melanoma)	growth (HCT-15 colon)	growth (HT29 colon)	growth (SNB-75 CNS)	growth (SNB-19 CNS)	growth (U251 CNS)	growth (PC-3 prostate)	growth (SK-MEL-5 melanoma)	growth (UACC-62 melanoma)	growth (LOX IMVI melanoma)	growth (SK-MEL-28 melanoma)	growth (K-562 leukemia)	growth (M14 melanoma)
CC(=O)NCC(=O)Nc1ccc(-c2nnc3ccccn23)nc1.CC(=O)NCC(=O)Nc1ccc(-c2nnc3ccccn23)nc1.[Pt+2]	109	105%	104%	117%	109%	117%	110%	78.7%	109%	98.3%	132%	107%	99.4%	101%	108%	110%	106%	118%	–	–
CCCCCCNc1cc(C)nc2ccc(OC)cc12	–	52.3%	69.6%	61.2%	93.2%	44.4%	68.4%	69.4%	60.9%	19.6%	89.2%	77.1%	55.1%	65.9%	35%	–	61.4%	67.9%	21%	59.1%
Cc1ccc(-n2nnc(C3=NCCc4c3[nH]c3ccc(Cl)cc43)c2C)cc1	87.3	98.3%	80.4%	102%	80.6%	70.6%	92.9%	57.9%	65.8%	74.4%	103%	83.3%	80%	62.1%	79.1%	30.5%	63%	100%	–	–
CN(CCC(=O)/C(=C\c1ccccc1)c1ccc(Cl)cc1)Cc1ccccc1	–	18%	13%	-29.3% (active)	5.31% (active)	25.7%	-8.26% (active)	53.5%	2.09% (active)	9.63% (active)	60.3%	23%	-10.3% (active)	45%	58.7%	-36.6% (active)	-58.3% (active)	9.17% (active)	22.7%	37.9%
Cc1cc(C)on1	–	112%	104%	101%	–	115%	103%	91.6%	105%	107%	101%	102%	98.9%	89.9%	99.6%	110%	102%	101%	102%	–
Cc1ccccc1NC(=O)CN(C)C	–	87.2%	105%	124%	103%	97.3%	98.3%	99.3%	105%	90.9%	92.6%	98.8%	104%	98.3%	105%	99.3%	99.9%	96.9%	0.938% (active)	104%
C[C@@H]1CC[C@@H]2[C@@H]1[C@H](OC(=O)/C=C/c1ccccc1)[C@]1(C3CCCCC3)C[C@@H](NC(=O)CO)[C@@]2(C)O1	107	99.2%	102%	53.2%	97.4%	112%	100%	110%	99%	86%	85%	104%	111%	94%	104%	97%	100%	98.8%	–	–
COc1c(C)cnc(CSc2nc(-c3ccc(C)cc3)cn2-c2ccc(Cl)cc2)c1C	107	93.4%	88.5%	108%	99.6%	110%	105%	91.5%	98%	73.8%	98.7%	93.7%	104%	81.7%	105%	–	96.5%	97.4%	–	–
CCOc1cc(N)ccc1C(=O)NCCCN(CC)CC	–	96.3%	93.2%	90.7%	103%	103%	100%	102%	106%	102%	85%	102%	104%	101%	100%	95.5%	100%	97.5%	80.3%	96.1%
Cc1ccc(NSc2ccccc2[N+](=O)[O-])cc1	–	44.9%	53.7%	-6.02% (active)	48.7%	11.4%	-12.3% (active)	58.1%	27%	5.05% (active)	10.1%	38.1%	21.1%	18%	13.6%	28.6%	–	63.7%	16.9%	7.95% (active)
CN1CCC(=C2c3ccccc3C=Cc3ccccc32)CC1	–	105%	8.64% (active)	51.6%	79.8%	88.1%	87.4%	81.7%	73.7%	61.9%	47.8%	91.7%	59.8%	64.9%	68.6%	82.5%	72.1%	85.9%	–	91.7%
CCOC(=O)C(=CNc1ccccc1[N+](=O)[O-])C(=O)OCC	–	115%	98.6%	104%	105%	98.6%	97.7%	94.2%	108%	92.6%	97%	91.2%	92.6%	95.7%	86.4%	84.4%	99.9%	102%	96.7%	118%
CN1CCN(C2=C(Cl)C(=O)c3ccccc3C2=O)CC1	–	4.5% (active)	41.6%	101%	–	84.1%	105%	56.5%	33%	66.7%	90.9%	93.1%	87%	60.5%	26.8%	32.9%	11.4%	73.8%	23.1%	–
Cc1ccc(NC(=O)C(Cl)Cl)cc1	–	92.7%	99.1%	119%	105%	97.8%	98.4%	92%	105%	92.7%	101%	101%	94.7%	91.8%	99.4%	98.6%	99.6%	98.2%	106%	109%
COc1ccc2cc(-c3ccc(C(=O)NN)c(C)n3)ccc2c1	103	92.5%	97.4%	113%	91.9%	99%	103%	99.6%	99%	95%	109%	96.6%	98.9%	93.3%	102%	82.1%	88.2%	93.7%	–	–
COc1cc(-c2ccc(N=Nc3c(O)c(C(=O)Nc4ccccc4OC)cc4ccccc34)c(OC)c2)ccc1N=Nc1c(O)c(C(=O)Nc2ccccc2OC)cc2ccccc12	–	90.6%	76.2%	93.1%	87.5%	95.1%	103%	109%	101%	108%	–	96%	94%	93.4%	98.9%	101%	86.3%	97.4%	90.6%	90.7%
CCCCCCCCN(CCCCCCCC)C(=N)c1ccnc2ccccc12	–	-78.5% (active)	-77.2% (active)	-87.8% (active)	-71.8% (active)	-84.4% (active)	-87.6% (active)	-68.9% (active)	-88.2% (active)	-87.1% (active)	-95.7% (active)	-70.8% (active)	-95.6% (active)	-88.7% (active)	-96.6% (active)	-74.5% (active)	-100% (active)	-86% (active)	-52.7% (active)	-84.6% (active)
O=C1c2ccccc2C2(c3ccc(O)cc3)c3ccccc3Oc3cccc1c32 (stereo not given)	–	66.4%	21.8%	11%	40.3%	21.3%	-1.29% (active)	48%	25.9%	7.07% (active)	42.2%	35.6%	15.5%	21.6%	16.9%	30.8%	28.3%	51.9%	19.8%	0.454% (active)
CN(C)c1cnccn1	–	127%	72.4%	94.5%	91.6%	122%	86.5%	95.3%	87.6%	104%	96.6%	101%	78.4%	88.6%	96.1%	98.6%	84.3%	103%	–	97.5%
Clc1ccc(/C=N\N=c2\scc(-c3ccc(Cl)cc3)n2/N=C/c2ccc(Cl)cc2)cc1	105	100%	101%	108%	97.8%	109%	96.1%	77.9%	111%	76.5%	–	90%	97.6%	102%	106%	98.7%	–	106%	–	–
COc1cc(NC(=O)c2cc(O)c(CC=C(C)C)c(O)c2)cc2c1O[C@]1(C)CC[C@@H](O)C(C)(C)[C@H]1C2	42.8	43.9%	32.8%	-23.6% (active)	42%	-49.6% (active)	-34.6% (active)	36.3%	34.3%	5.24% (active)	-7.48% (active)	44.9%	13.4%	21.5%	-20.3% (active)	-13.3% (active)	12.7%	18.8%	–	–
Cc1nn(-c2ccccc2)c2c1C(c1ccc([N+](=O)[O-])cc1)C(C#N)=C(N)O2 (stereo not given)	111	–	87.4%	99.2%	108%	–	95.9%	88.1%	106%	105%	87.7%	102%	110%	102%	122%	96.1%	101%	116%	–	106%
O=c1[nH]c(NCc2nnnn2-c2ccc(Br)cc2)nc2sc3c(c12)CCCC3	106	112%	92.4%	103%	98.7%	92.1%	95.9%	96%	98%	95.5%	–	96.1%	83.8%	84.4%	99.5%	87.1%	95.8%	112%	–	–
Nc1c(-c2nc3ccc(Br)cc3c(=O)[nH]2)nnn1-c1ccccc1	62.3	86.8%	82.2%	103%	60%	68%	90.9%	95.9%	79%	58.8%	–	70.6%	38.6%	73.4%	102%	93.9%	80.4%	96.2%	–	–
CCOC(=O)c1nnn(C(Cc2ccccc2Cl)C(=O)OCC)c1C (stereo not given)	109	117%	104%	109%	111%	111%	107%	83.6%	107%	86.8%	89.5%	104%	96.1%	94%	101%	99.9%	104%	111%	–	–
Cn1ccc(Cc2cnc(N)s2)n1	110	100%	104%	107%	100%	107%	99.5%	81.7%	104%	–	93.3%	98.9%	97.5%	98.8%	101%	100%	103%	106%	–	–
CCOC(=O)C(O)C(O)(c1ccccc1)c1ccccc1 (stereo not given)	–	103%	94.4%	113%	95.4%	95.6%	94.5%	106%	98%	99.7%	89.7%	114%	97.3%	96.8%	97.6%	98.5%	102%	95.8%	98%	101%
